In paper PMC4336329 (PLoS ONE, 2015):
About 14,000 (4.5%) of roughly 310,000 compounds showed an effect of 50% or more. Effects have a minus sign here. Shown is part of a subset that was picked to be rich in strong results.

target: human ether-à-go-go-related gene (hERG) potassium channel (human, UniProt Q12809); assay: primary screen, population patch clamp on CHO cells stably expressing hERG; higher = less effect of the substance
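Note: peak tail current of the secondary pulse compared with the same well before compound.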

Sequence of human ether-à-go-go-related gene (hERG) potassium channel (Q12809 whole entry, looked up): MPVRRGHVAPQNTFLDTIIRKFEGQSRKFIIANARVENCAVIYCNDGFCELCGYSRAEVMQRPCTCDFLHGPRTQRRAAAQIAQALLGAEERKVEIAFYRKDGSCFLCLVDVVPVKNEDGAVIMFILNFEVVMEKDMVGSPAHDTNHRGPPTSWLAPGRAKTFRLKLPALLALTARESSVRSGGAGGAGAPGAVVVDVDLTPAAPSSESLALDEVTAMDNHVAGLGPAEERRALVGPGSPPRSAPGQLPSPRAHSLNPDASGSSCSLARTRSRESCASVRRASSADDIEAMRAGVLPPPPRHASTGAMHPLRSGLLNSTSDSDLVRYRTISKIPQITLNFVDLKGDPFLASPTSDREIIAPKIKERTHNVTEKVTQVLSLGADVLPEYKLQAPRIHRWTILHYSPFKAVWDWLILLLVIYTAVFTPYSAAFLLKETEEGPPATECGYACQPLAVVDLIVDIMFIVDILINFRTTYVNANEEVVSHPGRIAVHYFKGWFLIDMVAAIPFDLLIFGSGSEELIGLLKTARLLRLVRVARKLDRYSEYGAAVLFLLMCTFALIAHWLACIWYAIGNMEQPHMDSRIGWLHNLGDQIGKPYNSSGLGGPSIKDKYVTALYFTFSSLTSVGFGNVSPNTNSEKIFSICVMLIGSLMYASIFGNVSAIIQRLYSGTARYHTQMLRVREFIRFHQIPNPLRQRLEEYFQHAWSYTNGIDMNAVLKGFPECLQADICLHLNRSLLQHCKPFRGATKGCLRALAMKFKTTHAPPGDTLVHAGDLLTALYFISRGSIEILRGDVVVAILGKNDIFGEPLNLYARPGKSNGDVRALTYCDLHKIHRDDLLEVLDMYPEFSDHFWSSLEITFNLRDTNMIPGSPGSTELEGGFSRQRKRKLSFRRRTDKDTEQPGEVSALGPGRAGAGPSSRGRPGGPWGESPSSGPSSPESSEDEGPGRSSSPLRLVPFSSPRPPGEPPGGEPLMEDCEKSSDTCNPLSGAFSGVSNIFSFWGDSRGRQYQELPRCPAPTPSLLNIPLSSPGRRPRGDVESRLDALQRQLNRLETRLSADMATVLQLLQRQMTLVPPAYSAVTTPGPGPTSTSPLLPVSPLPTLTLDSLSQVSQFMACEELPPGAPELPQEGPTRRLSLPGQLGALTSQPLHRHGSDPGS

| Compound | hERG current change (%, negative = inhibition) at 10uM |
| --- | --- |
| Cc1cc(SCC(=O)NN=C2CCN(C(C)C)CC2)c(C)cc1Br | -69.4% |
| COc1ccc(-c2c[n+]3c(n2-c2ccccc2)SCC3)cc1OC.[Br-] | 4.92% |
| CCN1CCCC(OC(=O)c2cc(-c3ccc(C)cc3)nc3ccccc23)C1.Cl (centres unmarked) | -8.97% |
| Cc1ccc(-n2c(=O)c3c4c(sc3n(Cc3cc(=O)n5ccccc5n3)c2=O)CCC4)cc1C | -69.1% |
| CCN(CC)C(C(=O)Nc1ccc(C(C)C)cc1)c1ccc2c(c1)OCO2 (centres unmarked) | -9.99% |
| COc1ccc(NC(=O)CCN2C(=O)c3cccc([N+](=O)[O-])c3C2=O)cc1 | -5.08% |
| O=C(NCCc1cccc(C(F)(F)F)c1)C1CCC(=O)N(C2CC2)C1 (centres unmarked) | 3.12% |
| CCCCN(C)C(=O)c1nc2ccccn2c1CNCCCn1ncc2ccccc21 | -55% |
| O=C(CNC(=O)c1cccnc1)N/N=C/c1cccnc1 | 8.4% |
| O=C(CCNS(=O)(=O)c1ccccc1)NNC(=O)COc1ccc(Cl)cc1 | 2.29% |
| COc1cc(C(CC(=O)N2CCN(c3ccccc3)CC2)c2c(OC)cc(OC)c3ccc(=O)oc23)cc(OC)c1OC (centres unmarked) | -29% |
| Cl.c1ccc2c(c1)oc1c(N3CCOCC3)ncnc12 | 9.53% |
| CC(C)CNC(=O)C1CCN(c2ccc(S(=O)(=O)N3CCOCC3)cc2[N+](=O)[O-])CC1 | -38.8% |
| O=C(CCc1nnc2ccc(NCc3ccccc3)nn12)N1CCC2(CC1)OCCO2 | 14.4% |
| O=C(CSc1ccccc1F)OCC(=O)N1CCN(C(=O)c2ccco2)CC1 | -27.2% |
| CCCCc1ccc(N=N/C(C(=O)Nc2cc(OC)c(NC(C)=O)cc2OC)=C(/C)O)cc1 | 14.2% |
| O=C1C(Cl)=C(Nc2cccc(O)c2)C(=O)N1Cc1ccccc1 | -62.4% |
| CCCc1nc(N)nc2c1C(=O)CC(C)(C)C2 | -4.47% |
| O=C(Nc1ccc(N2CCN(C(=O)c3ccco3)CC2)cc1)c1ccco1 | 20.7% |
| Cn1c(=NC(=O)C2=NNC(=O)CC2)sc2ccccc21 | 15.2% |
| COc1cc(OC)cc(C(=O)OCCCOC(=O)c2cc(OC)cc(OC)c2)c1 | 24.6% |

| Compound | hERG current change (%, negative = inhibition) at 10uM |
| --- | --- |
| O=C(NCc1cccc(Cl)c1)c1ccc2c(c1)SC1=NS(=O)(=O)CCN12 | -5.52% |
| Nc1nnnn1/N=C/c1cccs1 | 3.28% |
| COc1c(Cl)cc(Cl)cc1C(=O)Nc1ccccc1N1CCN(C(C)=O)CC1 | 3.01% |
| CC1CCN(c2ccccc2NC(=O)c2ccc(C#N)cc2F)CC1 | 5.07% |
| COc1ccc(C2C(C(=O)N3CCCC3)CC(=O)N2c2ccc(OC)cc2)cc1 (centres unmarked) | 0.91% |
| CCC1CCCCN1C(=O)CCn1c(=O)oc2ccccc21 (centres unmarked) | -17.7% |
| CCOC(=O)c1cc2c(=O)n3ccccc3nc2n(Cc2ccco2)c1=NC(=O)c1ccc(OC)cc1 | -54.3% |
| O=C(C1CCN(Cc2ccccc2)CC1)N1CCN(C/C=C/c2ccccc2)CC1.O=C(O)C(=O)O | -33.3% |
| CCN1CCCC1Cn1cnc2c([nH]c3cc(OC)ccc32)c1=O (centres unmarked) | -63.8% |
| O=C(Cc1cccs1)Nc1ccccc1-c1nc2ccccc2[nH]1 | 19.7% |
| CC(C)(C)NC(=O)CSC(=Nc1ccc(F)cc1)NC#N | -72.3% |
| CCOC(=O)c1sc(-c2ccccc2)cc1NC(=O)CSc1nnnn1C | -1.13% |
| COCCn1cnc2c1c(=O)n(CC(=O)OCC(=O)NCC(F)(F)F)c(=O)n2Cc1ccccc1 | 4.6% |
| Cl.N=c1n(CCO)c2ccccc2n1Cc1ccccc1 | -25.1% |
| COCCN1Cc2cccc(C(=O)Nc3ccc(S(=O)(=O)N4CCOCC4)cc3)c2C1=O | 27.3% |
| CCC1=NN(C(=O)c2cccnc2)C(O)(C(F)(F)F)C1 (centres unmarked) | 3.08% |
| CC(NCc1cccc(OCc2ccccc2)c1)C(O)c1ccccc1.Cl (centres unmarked) | -50.9% |
| Cn1nc(-c2ccccc2)c(CSc2ccccc2Cl)c1Cl | 6.46% |
| O=C(Nc1cccc([N+](=O)[O-])c1)c1ccccc1 | 7.97% |
| Cc1ccc(NCc2nnc(SCCN3CCCCC3)n2CC2CCCO2)cc1Cl (centres unmarked) | -92.4% |
| CN(C)c1ccc(-c2nc3cc(N)ccc3o2)cc1 | 6.31% |

| Compound | hERG current change (%, negative = inhibition) at 10uM |
| --- | --- |
| COCCCNC(=S)N(Cc1cccnc1)Cc1ccc(OC)c(OC)c1 | 12.4% |
| CCOC(=O)c1ccc(NC(=O)C2CCN(S(=O)(=O)c3c(C)nn(C)c3C)CC2)cc1 | -28.3% |
| COc1ccc2[nH]c3c(=O)n4c(nc3c2c1)SCC4 | 6.11% |
| COc1ccc(CN2C(=O)c3cccnc3C2=O)cc1S(=O)(=O)NC1CCCCC1C (centres unmarked) | 10.8% |
| COC(=O)Cn1c(C)c(C(C)=O)c(C(C)=O)c1C | 14.1% |
| O=C(NC1CCCCC1)c1cc(-c2cccc(Cl)c2)on1 | 11.7% |
| Cc1cccc(C)c1NC(=O)C(NC=O)c1ccc(N(C)C)cc1 (centres unmarked) | -11.1% |
| CC1CCCCN1C(=O)c1cccc(NC2=C(Cl)C(=O)N(Cc3ccccc3)C2=O)c1 (centres unmarked) | -15.8% |
| COc1ccc(N2CCCC2)c(NC(=O)COc2ccccc2Cl)c1 | 14.8% |
| CC(=O)c1cccc(NC(=O)c2ccc3ccccc3c2)c1 | 6.07% |
| COc1ccc(N2CCN(CC(O)COc3ccccc3[N+](=O)[O-])CC2)cc1.Cl (centres unmarked) | -44.1% |
| CCCC(=O)N(Cc1cc(=O)[nH]c2ccccc12)c1ccc(C)cc1 | -3.22% |
| CC(C)=CCN1CCC(n2nccc2NC(=O)c2ccccc2Cl)CC1 | -57.9% |
| CCC(=O)/C=C1/Sc2ccccc2N1CC | 7.66% |
| COCc1cc(=O)[nH]c(Nc2nc3ccc(C)cc3o2)n1 | -10.3% |
| CC1CCc2nc(NC(=O)CN3CCOCC3)sc2C1 (centres unmarked) | -4.5% |
| Cc1ccccc1CSc1nnc2ccc(-c3ccncc3)nn12 | -20.8% |
| COc1ccc(S(=O)(=O)N2CCOC23CCN(S(=O)(=O)c2ccc([N+](=O)[O-])cc2)CC3)cc1 | -62% |
| COc1ccc(CNC(=O)[C@H](Cc2c[nH]c3ccccc23)NC(=O)[C@@H]2Cc3ccccc3CN2)cc1 | -53.9% |
| O=C(CCOc1ccccc1)Nc1ccnn1C1CCN(Cc2ccc(O)cc2)CC1 | -31.3% |
| CCN1CCN(Cc2cc(=O)oc3ccc(C)cc23)CC1 | -3.04% |

| Compound | hERG current change (%, negative = inhibition) at 10uM |
| --- | --- |
| CSCC[C@H](NC(=O)OC(C)(C)C)c1nnc(SCC(=O)Nc2ccc(C)cc2C)o1 | -50.1% |
| Cl.Nc1ccc(N2CCN(CCCCN3C(=O)C4CCCN4C3=O)CC2)cc1.O (centres unmarked) | -9.33% |
| Nc1nc(SCc2nc3sc4c(c3c(=O)[nH]2)CCCC4)n[nH]1 | 8.47% |
| CSc1ccc(CN2CCN(CC=C(C)C)C(CCO)C2)cc1 (centres unmarked) | -46.2% |
| COc1ccccc1CN=c1c([N+](=O)[O-])nn(-c2ccc3c(c2)OCCO3)n1O | -7.21% |
| CCN(CC(=O)Nc1ccc(NC(C)=O)cc1)C(=O)Cc1cccc2ccccc12 | 4.98% |
| O=C(CNC(=O)c1ccco1)Nc1cccc(Cl)c1 | -10.8% |
| COC(=O)CNc1cc(S(=O)(=O)N2CCCCC2)ccc1Oc1cccc(C)c1 | -30.7% |
| O=C1Nc2ccc(C(F)(F)F)cc2N2CCCC12 (centres unmarked) | -1.52% |
| O=C(NCC1(N2CCOCC2)CCCCC1)c1ccc(Cl)c(S(=O)(=O)NCc2ccco2)c1 | -52.1% |
| O=C(CC12CC3CC(CC(C3)C1)C2)N1CCCOC1 | -3.81% |
| COc1ccccc1OCC(O)CO (centres unmarked) | 12.4% |
| S=C(Nc1ccc(Cl)cc1)NC1CC2CCC(C1)N2Cc1ccccc1 (centres unmarked) | -66.1% |
| Cl.O=C(NC1CCN(Cc2ccccc2)CC1)c1cc(-c2ccccn2)nc2ccccc12 | -69.4% |
| O=C(c1ccc(N2CCN(C(=O)c3cccc(F)c3)CC2)cc1)c1cccc(F)c1 | -12.5% |
| COC(=O)c1cc2cc(OC)ccc2n1C | 0.821% |
| Br.COc1cc2c(cc1OC)-c1c(OC)c(OC)cc3c1[C@H](C2)[NH+](C)CC3 | -16.7% |
| O=C(CN1CCOCC1)Nc1c2c(nc3ccccc13)N(Cc1ccccc1)CC2.O=C(O)C(=O)O | -68.9% |
| CCOc1ccc(CCNC(=O)c2ccc(S(=O)(=O)N3CCCC3)cc2)cc1OCC | -8.47% |
| CCOC(=O)C1CCN(C(=O)C2CCN(C(=O)c3ccc([N+](=O)[O-])cc3)CC2)CC1 | -69.3% |
